# Measured values: PubChem BioAssay AID1347076 (National Center for Advancing Translational Sciences (NCATS), 2019)
# In all, about 400,000 compounds went through this assay and about 13,000 (3.2%) were called active. Roughly 18% stayed inconclusive and do not appear here. For the sample, actives were picked, then their nearest neighbours and some compounds at random. A number with no mark means an inactive call. Calls follow the shape of the dose curve; as a rule, active = well fitted cell-killing curve with a large enough effect; inconclusive = small, poorly fitted or top-dose-only effect, or effect the other way; inactive = flat fitted curve, though single readings scatter.
# Assay: qHTS assay for MDR1-selective chemotherapeutics: Primary screen using the drug-selected MDR subline cells KB-V1; also: nearly all actives have a fitted effect of over 60% in size
# Settings: KB-V1 MDR cells viability, CellTiter-Glo, 72 h; series mostly up to 46.1 µM; activity change, negative = cytotoxicity: at the top concentration
# Excerpt: A prime difficulty in effectively treating cancer is the development of cellular resistance to multiple structurally unrelated anticancer drugs, a phenomenon known as multidrug resistance (MDR). […] Numerous strategies to overcome P-gp-mediated MDR have been explored, including the design of drugs that evade recognition and efflux, and development of inhibitors to block efflux and restore drug accumulation. […] An alternative approach is to exploit resistance by identifying drugs that target MDR cells over the non-resistant parental cells from which they were selected. […] The development of MDR1-selective agents represents a new strategy for resolving multidrug resistance, as it remains a long-standing clinical challenge for cancer chemotherapy.
# Our goal is to identify compounds that selectively kill P-gp-expressing MDR cells. We will identify MDR1-selective compounds by comparing toxicity of compounds in the screening library against parental, drug-naive (KB-3-1) adenocarcinoma cells as well as their drug-selected MDR sub-line (KB-V1). The differential toxicity of compounds against these two cell lines will be used to identify MDR1-selective compounds, whose cytotoxicity is potentiated, rather than diminished, by P-gp expression. This assay will be utilized to conduct a quantitative high-throughput screen (qHTS) in collaboration with the NIH Chemical Genomics Center to identify selective agents, and probe hits arising from the screen will be validated using secondary assays and characterized through a well-established follow-up research program. This screen was run against the entire NCGC library collection of about 400,000 compounds.
# NIH Molecular Libraries Probe Production Network [MLPCN]
# NIH Chemical Genomics Center [NCGC]
# PI: Michael Gottesman, National Cancer Institute, NIH
# Briefly, 5 microL of media containing either KB-V1 cells (columns 1-2, 4-48) are dispensed into Greiner white, treated solid-bottom 1536-well assay plates (media-only control is added to column 3). Compounds are then transferred via Kalypsys pin tool equipped with 1536-pin array (10 nL slotted pins, V&P Scientific, San Diego, CA). Following addition of compound, the plates are incubated at 37 degrees C for 72 hours. CellTiter-Glo (2.5 µL/well) is then added, and the plates are read in a ViewLux reader (Perkin-Elmer, clear luminescence filter, 1 second exposure, 1x binning) following a 10 minute incubation. All cells are dispensed in DMEM phenol-red free media containing 10% FBS.
# Library plates were screened starting from the lowest and proceeding to the highest concentration. Vehicle-only plates, with DMSO being pin-transferred to columns 5-48, will be inserted uniformly at the beginning and the end of each library in order to monitor and record any shifts in the background, which can be affected by reagent dispensers or loss in enzyme activity over time. Screening data will be corrected, normalized, and concentration-effect relationships will be derived by using publicly-available NCGC, NCATS curve fitting algorithms (http://ncgc.nih.gov/pub/openhts).
# % is scaled to controls: 0 for no effect and ±100 for the full control effect; potency is read from the fitted curve at half-maximal effect.
SMILES,"activity change, negative = cytotoxicity",Potency
CCNC(=O)C1(C)CCCN(C(=O)c2c(C)noc2C)C1 (stereo unspecified),-1.18%,
Cc1cc([N+](=O)[O-])ccc1NC1CCCC1,,16.4 µM (active)
CC(=O)NCCC(=O)Nc1nc(-c2ccc3c(c2)OCCO3)cs1,13%,
CCOc1cccc(-c2nnc(SCC(=O)NC3CC3)n2C)c1,15.3%,
CCC(=O)N1CCc2cc(S(=O)(=O)NC(Cc3ccccc3)C(=O)NCc3ccccc3)ccc21 (stereo unspecified),4.74%,
Cc1nnc(OCC(=O)NCCC2=CCCCC2)c2ccccc12,3.11%,
Nc1ccc(/C=C/c2ccnc3ccccc23)c([N+](=O)[O-])c1,-13.2%,
Cc1cccc(/C=N/NC(=O)CNc2cccc3ccccc23)n1,,14.6 µM (active)
O=C1CCCC2=C1[C@@]1(CCC(c3ccccc3)C1)N=C(Nc1nc3ccccc3o1)N2 (stereo partly specified),-23.4%,
COc1cccc(C(=O)NC2(C(F)(F)F)C(=O)Nc3c2c(=O)[nH]c(=O)n3-c2ccc(C)cc2)c1 (stereo unspecified),-11.3%,
O=c1cc(CN2CCCCCCC2)c2c(ccc3ccccc32)o1,0%,
CCCN1CCN(C(=O)CCCNC(=O)c2ccc(Cl)cc2)CC1,-6.51%,
COc1ccc(S(=O)(=O)NCCCCOc2ccc(Cl)cc2)cc1,2.27%,
COc1ccc(C)cc1S(=O)(=O)NC1CCCCC1,0.661%,
CCCNC(=O)C1(C)CCCN(C(=O)c2oc3ccccc3c2C)C1 (stereo unspecified),2.13%,
Nc1c(C(=O)Nc2ccc3c(c2)OCCO3)nnn1Cc1ccccc1,-12.8%,
O=C(CCc1ccc(S(=O)(=O)N2CCOCC2)cc1)Nc1ccc2ccccc2c1,,16.4 µM (active)
COc1ccc([C@H]2C[C@@H](n3cc(COC(=O)c4ccccc4)nn3)[C@H](O)CN2C(=O)c2cccs2)cc1,9.34%,
Cc1cccc(-c2nnc(SC(C)C(=O)Nc3ccccc3)n2C)c1 (stereo unspecified),0%,
CC(=O)c1ccccc1NC(=O)C1CC(=O)N(c2ccc3c(c2)OCCO3)C1 (stereo unspecified),,16.4 µM (active)
CN(C)C1CN(Cc2cn(Cc3ccccc3)nn2)S(=O)(=O)C1 (stereo unspecified),12%,
COc1ccc(S(=O)(=O)N2CCN(C(=O)NC3CCCCC3)CC2)cc1,2.42%,
O=C(NCCC1CCCCN1S(=O)(=O)c1cccs1)C(=O)Nc1ccc(F)cc1F (stereo unspecified),,14.6 µM (active)
CCn1c(COc2c(C)cccc2C)nnc1SCc1nc2ccccc2c(=O)[nH]1,-6.81%,
CCCNC(=O)C1(C)CCN(C(=O)c2ccccc2OC(F)(F)F)C1 (stereo unspecified),16.4%,
O=c1c(=O)n(Cc2c(F)cccc2Cl)ccn1Cc1ccccc1,10.3%,
